Among all 69,000 compounds or so, about 8,600 (12%) showed an effect of 50% or more. The sample as a whole holds a higher share of strong results than the screen did.
System: Plasmodium berghei
Experiment: Screen against P. berghei liver stage (PbLuc), transformed with Luciferase, at 10uM
Format: functional, HepG2
Settings: tested at 10 uM

Row | Structure (SMILES) | INHIBITION [%]
1 | COc1ccc(CN2C[C@H]3CC[C@@H](C2)N(S(=O)(=O)C2CC2)C3)cc1 | 4.52
2 | CC1(C(N)=O)CN(CC2CCOCC2)CCO1 (centres undefined) | 26.3375
3 | CC(C)c1n[nH]c(C2CN(CCc3cccs3)CCO2)n1 (centres undefined) | -21.9
4 | Cc1cccc(C(=O)NC(C(=O)NCc2ccc(O)nc2)C(C)C)c1 (centres undefined) | 28.7
5 | Cc1ccccc1C(C(=O)N(C)CCc1cnn(C)c1)N(C)C (centres undefined) | 31.7
6 | Cn1cc(C(=O)NCc2cncc3c2CCN(c2ccccn2)C3)cn1 | 34
7 | CN1CCN(CC(NCc2ccc(F)c(F)c2)c2ccccc2)CC1 (centres undefined) | 8.31
8 | COCCCC1CCCCN1S(=O)(=O)c1cccc(C#N)c1 (centres undefined) | -41.8
9 | c1cncc(N2CCCC3(CCN(CCN4CCCC4)CC3)C2)c1 | -26.1
10 | O=C1COC2(COCCN(Cc3ccsc3)C2)CN1c1ccc(F)cc1 (centres undefined) | 13.1
11 | Cc1cc(NCc2cccnc2)n2nc(C)cc2n1 | -10.4
12 | COc1ccccc1C(=O)N(C)Cc1ncc(C)c(OC)c1C | -11.7
13 | COCc1nc(N(C)C)ncc1C(=O)Nc1cc(C)cc(C)c1 | 35
14 | Cn1cc(CN2CC[C@@H]3[C@@H]2CCN3Cc2ccc3c(c2)OCO3)cn1 | 60.5
15 | NC(=O)C(Cc1ccccc1)NS(=O)(=O)Cc1ccccc1Cl (centres undefined) | 9.75
16 | CCN(CC)S(=O)(=O)NCC1COc2ccccc2O1 (centres undefined) | 36.9
17 | c1ccc(CN2C[C@@H]3COC[C@]3(COCc3ccncc3)C2)nc1 | 48.6
18 | CC(NC(=O)c1ccc(=O)n(C)c1)c1ccccc1-n1cccn1 (centres undefined) | 53.8
19 | CCn1nc(C)c(CNC(=O)c2nnc3ccccc3n2)c1C | 58.2
20 | CCC(=O)N1CCc2c(O)nc(C3CCCCN3C(=O)C3CC3)nc2C1 (centres undefined) | -7.6
21 | O=c1[nH]c2nc(N3CCCCCC3)ncc2c(=O)n1-c1cccc(F)c1 | 21.7
22 | CC(C)N1CCOC(c2cc(CCO)[nH]n2)C1 (centres undefined) | 29.21
23 | CC(=O)c1cccc(CN2CC(Oc3ccccc3C)C2)c1 | 52
24 | CCc1cnccc1C(=O)NC1CCN(C(=O)C2CCCCC2)CC1 | 38.7
25 | CC(C(=O)Nc1ccc(N2CCOCC2)nc1)n1cncn1 (centres undefined) | 53
26 | CC(C)=CCN1CCN(Cc2nccn2C)[C@H]2CS(=O)(=O)C[C@H]21 | 23.9
27 | O=C(C1CCC1)N1C[C@@H]2CCN(c3cccnc3)C[C@@H]2C1 | 5.96

Row | Structure (SMILES) | INHIBITION [%]
28 | CC(C)c1ncc(CN2CCOC(C(=O)Nc3ccccc3)C2)cn1 (centres undefined) | 6.32
29 | CCc1nc2ccccc2c(=O)n1CC1(O)CCN(C(=O)C(C)C)CC1 | 35.2
30 | Cc1ccc(C(=O)N2CC[C@H]3[C@H]2CCN3CC2CCOCC2)cc1F | 67.2
31 | CC(OCC1CC1)C(=O)N1CCCN(Cc2nccn2C)CC1 (centres undefined) | 9.32
32 | O=C1Nc2ccccc2CNC12CCN(CC1CC1)CC2 | 20.1
33 | Cc1cnc(CC2COCCN(C(=O)c3cncnc3)C2)cn1 (centres undefined) | -13.2
34 | CCc1csc(C2CCCN(C(=O)c3cc(Cl)c[nH]3)C2)n1 (centres undefined) | 11.9
35 | Cc1nc(CN2CC(CO)Oc3ccccc32)sc1C (centres undefined) | -10.3
36 | OC1CCN(c2cncc(CCC3CCCN3)n2)CC1 (centres undefined) | 9.575
37 | CC(C)CN1CC(O)CN(C(=O)c2cccc(C(F)(F)F)c2)CC1=O (centres undefined) | 45.7
38 | CCc1ncc2c(n1)CN(C(=O)c1c(C)[nH]c(C(C)=O)c1C)C2 | 39.6
39 | Cc1nc(CN2CCOCC2c2[nH]ncc2C)cs1 (centres undefined) | 8.335
40 | CC(C)(C)c1cc(=O)n2c(n1)SCC(C(=O)NCc1cccs1)C2 (centres undefined) | 28
41 | O=C(CCNC(=O)c1ccoc1)Nc1c(F)cccc1F | -16.7
42 | CC(C#N)NS(=O)(=O)c1cccc(C(C)C)c1 (centres undefined) | 22.3
43 | O=C(NCCNS(=O)(=O)N1CCCCCC1)c1ncccc1O | -13.6
44 | CC(=O)N1N=C(COc2ccc3c(c2)OCO3)OC1c1cccc(Cl)c1 (centres undefined) | 61.5
45 | CCC(C(=O)NC)N(c1cccc(C)c1)S(C)(=O)=O (centres undefined) | 0.547
46 | Cc1ccc(C(=O)N2CCC3(CCN3c3ncccn3)C2)cn1 (centres undefined) | 78.9
47 | Cc1nc(C)n(C2CCCN(C(=O)c3ccc(F)c(F)c3)C2)n1 (centres undefined) | 6.333
48 | COCCOCC1(CNC(=O)c2ccc(OC)cc2)C[C@@H](O)[C@@H](O)C1 (some centres undefined) | 50.6
49 | CC(NC(=O)N1CCC1)c1ccc(S(C)(=O)=O)cc1 (centres undefined) | 18.4
50 | CC(C)(C)n1nnnc1CN(Cc1ccccc1)Cc1ccc(Cl)cc1 | 81.4
51 | CCCc1ccc(S(=O)(=O)NC(=O)CCc2cscn2)cc1 | 16.2
52 | N#Cc1c(Cl)nsc1NCc1cccnc1OCC(F)(F)F | 88.5
53 | CN(Cc1ccc(N2CCCCC2)cc1)Cc1noc(C(C)(C)C)n1 | 78.5
54 | Cc1ccc(S(=O)(=O)CCC(=O)NCc2nnc3n2CCC3)cc1 | -2.34

Row | Structure (SMILES) | INHIBITION [%]
55 | COc1cc(C)sc1C(=O)NCCC(=O)N(C)c1ccccc1 | 78.2
56 | CCc1noc(-c2cccc(NC(=O)C(C)(C)C)c2)n1 | 32.5
57 | Cc1ccc2c(c1)CN(C(=O)c1cccnc1)C(CN(C)C)CO2 (centres undefined) | 46
58 | O=C(c1nc(COc2ccc3c(c2)OCO3)no1)N1CCCC1 | 13.4
59 | COc1ccc(CN2CCCn3cnc(COC(C)C)c3C2)cc1 | 56.7
60 | O=C(Nc1ccccc1OCCc1ccccn1)N1CC[C@@H](O)C1 | -48.1
61 | CCOCCCNC(=O)NC(C)c1ccc(-n2cncn2)cc1 (centres undefined) | -31.4
62 | Cc1c(NCc2ccccc2C#N)cccc1S(=O)(=O)NC1CC1 | 64.9
63 | Cc1nccn1C1CCCN(C(=O)c2cc(O)nc3ccccc23)C1 (centres undefined) | 52.7
64 | CCc1cc(C(=O)N2CCCC(c3[nH]ncc3S(C)(=O)=O)C2)no1 (centres undefined) | 24.8
65 | O=c1[nH]cnc2c1CCN(S(=O)(=O)c1cccc(OC(F)(F)F)c1)C2 | -23.7
66 | Cc1nnc([C@H]2C[C@H]3OCC[C@H]3N(S(=O)(=O)N(C)C)C2)o1 | 54.1
67 | CN(C)CCN1CCCC12CCN(C(=O)c1ccco1)CC2 | -20.8
68 | COc1cc(CN(C)Cc2ccncc2)c(SC)cc1OC | 39.3
69 | CN(C)C(=O)CN1CCc2ncnc(N(C)C)c2CC1 | 3.17
70 | Cc1cc(C)nc(NC2CCC(=O)N(C)C2)n1 (centres undefined) | 11.5
71 | CCOCCn1nc(C)cc1C(=O)N(C)Cc1cccc2ncccc12 | 36
72 | CNCc1cc(F)ccc1Oc1ccc(F)cc1 | 29.3
73 | O=C(c1cccs1)N1CC[C@@H]2CN(C3CCOCC3)CCO[C@@H]2C1 | 45.7
74 | COc1c(CNC2CCOc3ccccc32)c(C(C)C)nn1C (centres undefined) | 47.1
75 | CC1CCC(O)(CSc2nnnn2C2CC2)CC1 (centres undefined) | -44.2
76 | O=C(c1ccc[nH]1)N1CCCn2c(nnc2Cn2cccn2)C1 | -17.2
77 | Cc1csc(C(Cc2ccsc2)NC(=O)CN(C)Cc2ccccn2)n1 (centres undefined) | 28.3
78 | OCCN1CCN(Cc2coc(-c3ccccc3Cl)n2)CC1 | -113
79 | c1cnn(CCNCc2nnc(C3CC3)o2)c1 | 53.5
